Data as given in PubChem BioAssay (NCI).
About 83,000 compounds went through this panel and 20% of them were active in at least one assay; those are over-represented in the sample as a whole.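 Plates (96-well) were seeded with cells, treated with compound at one concentration, and incubated for 48 hours before percent growth was determined.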 Active and inactive are the calls of the source. Rule for the calls: active = growth percent below 10; inactive = the rest.

Legend:
Assay in all cases: NCI-60 one-dose screen, 48 h (100 = growth as untreated, 0 = no growth, -100 = all killed)
Settings in all cases: 10 µM unless noted
NCI-H23 lung = tested on: NCI-H23 lung
NCI-H226 lung = tested on: NCI-H226 lung
NCI-H322M lung = tested on: NCI-H322M lung
HOP-62 NSCLC = tested on: HOP-62 NSCLC
NCI-H460 lung = tested on: NCI-H460 lung
HOP-92 NSCLC = tested on: HOP-92 NSCLC
NCI-H522 lung = tested on: NCI-H522 lung
A549/ATCC NSCLC = tested on: A549/ATCC NSCLC
786-0 renal = tested on: 786-0 renal

Measured: growth

C=C1C(=O)O[C@H]2[C@H]1CC/C(COC(=O)NCc1ccc(Cn3c(=O)sn(CCCCl)c3=O)cc1)=C\CC[C@@]1(C)O[C@@H]21
inactive: NCI-H23 lung 70.8% | NCI-H226 lung 58.7% | NCI-H322M lung 88.8% | HOP-62 NSCLC 87.2% | NCI-H460 lung 101% | A549/ATCC NSCLC 90.5% | 786-0 renal 38.1%
active: HOP-92 NSCLC -53.8% | NCI-H522 lung -89.7%

Cc1c(C(=O)O[C@H]2[C@@H]3[C@H](C)CC[C@H]3[C@]3(C)O[C@@]2(C2CCCCC2)C[C@H]3OC(=O)CO)ccc2ccccc12
active: NCI-H460 lung -36% | 786-0 renal 9.76%
inactive: NCI-H23 lung 35.2% | NCI-H226 lung 30.5% | NCI-H322M lung 70.5% | HOP-62 NSCLC 29.7% | HOP-92 NSCLC 10.9% | NCI-H522 lung 19.6% | A549/ATCC NSCLC 30.2%

OC(c1cccc(OCc2ccccc2)c1)c1nnc(-c2ccccc2)o1 (configuration not stated)
inactive: NCI-H23 lung 83% | NCI-H226 lung 66.9% | NCI-H322M lung 120% | HOP-62 NSCLC 107% | NCI-H460 lung 96% | HOP-92 NSCLC 80.9% | NCI-H522 lung 79.2% | A549/ATCC NSCLC 95.1% | 786-0 renal 100%

C=C1C(=O)O[C@H]2[C@H]1CC/C(COC(=O)/C=C/C(=O)NCc1ccc(Cn3c(=O)sn(-c4ccccc4)c3=O)cc1)=C\CC[C@@]1(C)O[C@@H]21
inactive: NCI-H23 lung 49.7% | NCI-H226 lung 14.5% | NCI-H322M lung 89.9% | HOP-62 NSCLC 85.5% | NCI-H460 lung 91.9% | A549/ATCC NSCLC 80.2%
active: HOP-92 NSCLC -53.7% | NCI-H522 lung -80.1% | 786-0 renal -19.1%

O=C1CSC(c2ccccc2)N1c1ccccc1 (configuration not stated)
inactive: NCI-H23 lung 99.7% | NCI-H226 lung 96.2% | NCI-H322M lung 90.4% | HOP-62 NSCLC 116% | NCI-H460 lung 103% | HOP-92 NSCLC 82.4% | NCI-H522 lung 104% | A549/ATCC NSCLC 103% | 786-0 renal 105%

N=C(N)c1ccc(-c2ccc(-c3ccc(Cl)c(Cl)c3)o2)cc1
inactive: NCI-H23 lung 45.4% | NCI-H226 lung 90.5% | HOP-62 NSCLC 42.3% | HOP-92 NSCLC 58.9% | NCI-H522 lung 57.7%
active: NCI-H322M lung -23% | NCI-H460 lung -68.8% | A549/ATCC NSCLC -6.23% | 786-0 renal -91.1%

Cc1cn(C2CCCCC2)c(=O)[nH]c1=O
inactive: NCI-H23 lung 115% | NCI-H226 lung 101% | NCI-H322M lung 129% | HOP-62 NSCLC 109% | NCI-H460 lung 117% | HOP-92 NSCLC 97.4% | NCI-H522 lung 97.8% | A549/ATCC NSCLC 101% | 786-0 renal 107%

COc1ccc(Oc2nc(Nc3ccc(N4CCCCC4)nc3)ncc2NC(=O)c2cc(OC)cc(OC)c2)cc1
inactive: NCI-H23 lung 68.8% | NCI-H226 lung 60.2% | NCI-H322M lung 48.9% | HOP-62 NSCLC 42.5% | NCI-H460 lung 19% | HOP-92 NSCLC 76.4% | NCI-H522 lung 26.6% | A549/ATCC NSCLC 41.6% | 786-0 renal 39.6%

CNCCNc1nc2ccccc2c2c(=O)c3cc(F)ccc3oc12
inactive: NCI-H23 lung 64.8% | NCI-H226 lung 68% | NCI-H322M lung 43.8% | HOP-62 NSCLC 44.2% | NCI-H460 lung 55.8% | HOP-92 NSCLC 33.3% | NCI-H522 lung 58% | A549/ATCC NSCLC 50.8% | 786-0 renal 53.1%

CC1(C)N=C(N)N=C(N)N1c1cccc(CN)c1
inactive: NCI-H23 lung 93.2% | NCI-H226 lung 92.7% | NCI-H322M lung 94.3% | HOP-62 NSCLC 92.3% | NCI-H460 lung 111% | HOP-92 NSCLC 80.5% | NCI-H522 lung 80.7% | A549/ATCC NSCLC 91% | 786-0 renal 99.1%

O=C(/C=C/C12c3ccccc3C(c3ccccc31)C1C(=O)NC(=O)C12)c1ccccc1 (configuration not stated)
inactive: NCI-H226 lung 11% | NCI-H322M lung 17.6% | HOP-62 NSCLC 34.8% | NCI-H522 lung 39.1% | A549/ATCC NSCLC 26.3% | 786-0 renal 27.1%
active: NCI-H23 lung 6.51% | NCI-H460 lung 1.66% | HOP-92 NSCLC 3.17%

O=C(/C=C/C12c3ccccc3C(c3ccccc31)C1C(=O)NC(=O)C12)c1ccc(Cl)cc1 (configuration not stated)
inactive: NCI-H522 lung 11.4% | A549/ATCC NSCLC 15.4%
active: NCI-H23 lung -2% | NCI-H226 lung -22.3% | NCI-H322M lung 2.94% | HOP-62 NSCLC 6.96% | NCI-H460 lung -43.7% | HOP-92 NSCLC -15.2% | 786-0 renal -9.5%

CCCCCOC(=O)c1cccc(NC(=O)CN(CC)CC)c1
inactive: NCI-H23 lung 102% | NCI-H226 lung 96.7% | NCI-H322M lung 97.6% | HOP-62 NSCLC 86.8% | NCI-H460 lung 111% | HOP-92 NSCLC 75.6% | NCI-H522 lung 62% | A549/ATCC NSCLC 95.7% | 786-0 renal 81.2%

O=C(/C=C/C12c3ccccc3C(c3ccccc31)C1C(=O)N(c3ccccc3)C(=O)C12)c1ccccc1 (configuration not stated)
inactive: NCI-H322M lung 12.9% | HOP-62 NSCLC 28.7% | NCI-H522 lung 16.7% | A549/ATCC NSCLC 20.5%
active: NCI-H23 lung 5.23% | NCI-H226 lung -27.4% | NCI-H460 lung -41.3% | HOP-92 NSCLC -6.42% | 786-0 renal 3.15%

CSc1nc2sc3cc(Cl)ccc3n2c(=N)c1C#N
inactive: NCI-H23 lung 82.2% | NCI-H226 lung 57% | NCI-H322M lung 107% | HOP-62 NSCLC 119% | NCI-H460 lung 92.7% | HOP-92 NSCLC 77% | NCI-H522 lung 94.3% | A549/ATCC NSCLC 62.3% | 786-0 renal 47.6%

Nc1ccc(CCCCc2ccccc2)c(Cl)c1
inactive: NCI-H23 lung 101% | NCI-H226 lung 96.8% | NCI-H322M lung 85% | HOP-62 NSCLC 105% | NCI-H460 lung 102% | HOP-92 NSCLC 53.1% | NCI-H522 lung 71.1% | A549/ATCC NSCLC 81.2% | 786-0 renal 88.9%

Cc1cc(-c2noc(C(F)(F)F)n2)ccc1N1CCN(c2cc(C(=O)N(C)C)no2)CC1
inactive: NCI-H23 lung 55.6% | NCI-H226 lung 55.8% | NCI-H322M lung 101% | HOP-62 NSCLC 68.1% | NCI-H460 lung 75.7% | HOP-92 NSCLC 63.5% | NCI-H522 lung 57% | A549/ATCC NSCLC 67.3% | 786-0 renal 80.4%

Clc1ccc2[nH]c3c(NCCCN4CCOCC4)ncnc3c2c1
inactive: NCI-H23 lung 76.8% | NCI-H226 lung 86.1% | NCI-H322M lung 68.9% | HOP-62 NSCLC 83.5% | NCI-H460 lung 69.3% | HOP-92 NSCLC 67.8% | NCI-H522 lung 90.3% | A549/ATCC NSCLC 80.1% | 786-0 renal 80.3%
